Most compounds without a hit are left out; they make up all but 3.1% or so of the library.
Tau fluor counter: counter-screen for tau fibril formation inhibitors. tau K18 P301L Alexa594 fluorescence, heparin fibrillization. Potency, µM (titrated, usually from 57.7 µM), inactives show at the top dose activity change, negative = decrease. 0.93% of 280,000 active; note: nearly all actives have a fitted effect of over 55% in size
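Human K18 P301L tau (15 uM unlabeled plus 0.24 uM Alexa 594-labeled, final) in 100 mM sodium acetate pH 7 was mixed with compound and 20 uM heparin and incubated 6 hr at 37 C.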
Tau fibril ThT: blocks human tau fibril formation measured by thioflavin T | Potency, µM (titrated, usually from 57.4 µM), inactives show at the highest dose activity, negative = inhibition, hits mostly inhibitors | recombinant tau K18 P301L (four-repeat tau fragment), heparin-induced fibrillization, ThT fluorescence | 2.1% of 270,000 active; note: nearly all actives have a fitted effect of over 55% in size
Target sequence (P10636 561-689 P618L limits assumed): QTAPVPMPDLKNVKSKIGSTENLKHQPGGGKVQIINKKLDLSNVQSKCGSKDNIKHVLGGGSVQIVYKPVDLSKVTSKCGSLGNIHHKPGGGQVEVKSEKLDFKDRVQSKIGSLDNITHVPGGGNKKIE
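K18 P301L tau (15 uM + 0.24 uM Alexa 594-tagged), heparin 20 uM, NaOAc pH 7, 6 h 37 C; ThT 30 uM, 1 h RT, ex 450/em 510 nm.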
TR SRC2 fluor cs: alters Texas Red total fluorescence, flagging assay interference. Potency, µM (top dose mostly 106 µM), without a hit: at the highest dose fluorescence change, negative = quenching. TRb/SRC2 Texas Red total fluorescence interference. 0.29% of 280,000 active. AID 1479; active = well fitted curve in either direction with a large enough effect; inconclusive = small, poorly fitted or top-dose-only effect
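Human TRb ligand-binding domain at 0.6 uM with 20 nM Texas Red SRC2 peptide in Tris buffer containing 1 uM T3 and 5% DMSO, incubated with compound 5 h at ambient temperature. Total fluorescence (555/632 nm) calculated as parallel + 2 × perpendicular.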
TRb SRC2 PPI: TRbeta-SRC2 interaction inhibition; P10828; 0.065% of 280,000 active; Potency, µM (doses to about 106 µM), for the others: top-dose activity change, negative = inhibition, hits mostly inhibitors; TRbeta-SRC2 peptide binding, fluorescence polarization; receptor liganded with 1 µM T3;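 note: plate controls were bound peptide for no effect and peptide without receptor for full effect; nearly all actives have a fitted effect of over 50% in size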
Target sequence (P10828 whole entry, looked up): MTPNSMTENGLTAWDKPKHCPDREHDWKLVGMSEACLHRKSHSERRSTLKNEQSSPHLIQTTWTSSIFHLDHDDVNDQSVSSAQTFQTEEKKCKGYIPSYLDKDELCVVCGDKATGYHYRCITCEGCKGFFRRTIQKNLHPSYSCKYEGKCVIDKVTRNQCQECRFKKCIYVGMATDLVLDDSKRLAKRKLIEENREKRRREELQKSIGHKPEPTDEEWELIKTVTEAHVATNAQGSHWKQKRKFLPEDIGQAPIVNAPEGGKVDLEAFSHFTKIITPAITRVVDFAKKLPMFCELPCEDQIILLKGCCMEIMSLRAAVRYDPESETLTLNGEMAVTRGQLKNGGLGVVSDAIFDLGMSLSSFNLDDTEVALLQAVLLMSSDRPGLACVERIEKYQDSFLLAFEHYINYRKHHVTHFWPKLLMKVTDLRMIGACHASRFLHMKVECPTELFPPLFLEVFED
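A fluorescence polarization screen tested compounds at multiple concentrations against complex formation between 0.6 uM TRb ligand-binding domain and 20 nM Texas Red SRC2 peptide, with 1 uM T3 present; readout after 5 hr.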
Tau fibril FP: tau fibrillization inhibition (FP) | Potency, µM (highest dose often 57.7 µM), for inactives: top-dose activity, negative = inhibition, most hits filed as inhibitors | P10636 | K18 P301L tau heparin fibrillization, Alexa594 FP, 6 h | 0.39% of 280,000 active; note: nearly all actives have a fitted effect of over 55% in size
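Steps: dispense K18 P301L tau (15 uM plus 0.24 uM Alexa 594 tracer, final) in pH 7 sodium acetate; add compound; add heparin (20 uM final); incubate 6 hr, 37 C; add ThT (30 uM final); after 1 hr ambient, read FP.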
Starred values were filed as active, the others as inactive; ? = inconclusive; nt = no result given; ! = not confirmed by another sample; [ ] = dose if it differs, or a comment. Unless noted, calls come from the whole dose curve; as a rule, active = well fitted curve in the direction sought with a large enough effect; inconclusive = small, poorly fitted or top-dose-only effect, or another doubt; inactive = no such curve, though single readings can be large; an effect the other way counts as inactive or inconclusive. Unless noted, % is set by controls: 0 for no effect and ±100 for the full control effect; potency is the fitted concentration of half-maximal effect.

SMILES	Tau fluor counter	Tau fibril ThT	TR SRC2 fluor cs	TRb SRC2 PPI	Tau fibril FP
O=C(NCCO)C(O)C(O)C(=O)NCCO (configuration not stated)	-0.8%	?	-2.7%	-0.5%	7.0%[2.34 µM]
Cc1cccc(N=Nc2ccc(O)c3ncccc23)c1	-26.5%	2µM*	-3.0%	3.2%	?
O/N=C/c1cc(Cl)ccc1OCc1cccc2ccccc12	?	?	-2.5%	4.5%	?
CC(C)(C)C(=O)N1CCN(c2ccc([N+](=O)[O-])c(NCc3cccnc3)c2)CC1	3.7%	?	-0.9%	5.6%	0.7%
COc1ccc(-c2cn[nH]c2-c2ccc(OCc3ccccc3F)cc2O)cc1OC	12.6µM*[quencher]	-11.3%	-2.3%	9.6%	?
O=C(Nc1ccccc1F)Nc1cccc2ccc(O)cc12	14.1µM*[quencher]	15.8µM*	-10.9%	-5.2%	?
CC(=O)N1CCN(c2ccc(S(C)(=O)=O)cc2[N+](=O)[O-])CC1	4.0%	0.6%	0.1%	-2.8%	1.7%
Cc1ccc(Cl)cc1NC(=O)CSc1ccc(C(=O)O)cn1	-0.2%	0.8%	3.5%	2.0%	-1.2%
CCOc1cccc(C(=O)Nc2cc(C)c(O)c(-c3nc4ncccc4o3)c2)c1	?	?	5.2%	9.3%	-11.6%
COc1ccc(CC(=O)Nc2ccc3nc(Nc4cccc(Cl)c4)cc(C)c3c2)cc1	4.47µM*[quencher]	?	-4.0%	4.5%	?
CC(=O)OCC1OC(C#CCC2CCCCC2)C=CC1OC(C)=O (configuration not stated)	-21.4%[11.6 µM]	?	-1.5%[11.2 µM]	-3.5%[11.2 µM]	-7.6%[11.6 µM]
Cn1cccc1/C=C1\CCC/C(=C\c2cccn2C)C1=O	?	5.01µM*	-0.8%	8.8%	8.4%
Cc1ccc(NCC(=O)N=Nc2c(O)[nH]c3ccc([N+](=O)[O-])cc23)cc1	25.1µM*[quencher]	15.8µM*	?	-13.7%	2.9%
Cc1noc(Cn2c(=O)c3ccccc3n(CC(=O)Nc3cccc(Cl)c3C)c2=O)n1	-7.9%	17.3%	0.0%	-9.0%	-9.7%
CC(C)(C)OC(=O)NCc1ccc(NC(=O)c2nc[nH]c2C(=O)N[C@@H](Cc2ccccc2)C(=O)OCc2ccccc2)cc1	?	4.6%	-3.0%	0.8%	10µM*
CC(/C=C\C=C\c1ccccc1)=N\NC(=O)c1cncc(Br)c1	-13.7%	10µM*	0.3%	3.0%	3.1%
CC(=O)c1ccc(C(=O)Nc2ccc(N3CCOCC3)cc2)cc1	-22.2%	2.24µM*	-11.6%	-6.5%	-15.5%
CCN(CC)c1ccc2c(C)c(Cl)c(=O)oc2c1	-1.2%[2.34 µM]	-3.5%	-0.7%	-5.8%	-3.4%[2.34 µM]
O=c1c(Cc2ccccc2)c(O)ccn1Cc1ccc2c(c1)OCO2	4.2%	5.8%	-4.7%	-1.7%	-2.1%
Cc1ccc(-c2onc(C)c2C)cc1S(=O)(=O)N1CCC(C)CC1	-17.1%	-11.1%	0.4%	-1.4%	8.4%
C(=N\Nc1nc(-c2ccccc2)cs1)/c1cccnc1	15.8µM*[quencher]	15.8µM*	-4.3%	2.1%	12.1%
Nc1ccc2oc(-c3cccc4ccccc34)nc2c1	15.8µM*[quencher]	?	-4.5%	-1.2%	7.3%
Nc1ccc(/C=C/c2ccc3ncccc3c2)cc1	-28.5%	6.31µM*	-12.5%	-8.4%	-6.4%
Cc1cc([N+](=O)[O-])ccc1NCc1ccccc1	-21.8%	?	-1.5%	-11.5%	-6.2%
Cc1ccc(NC(=O)c2cc3c(s2)CCCC3)cc1S(=O)(=O)Nc1ccccc1Cl	-27.1%	-3.3%	-3.4%	0.5%	?
SMILES	Tau fluor counter	Tau fibril ThT	TR SRC2 fluor cs	TRb SRC2 PPI	Tau fibril FP
c1ccc2c(c1)OCCOCCOCCOCCOCCOc1ccccc1OCCOCCOCCO2	12.3%	2.2%	0.4%	-4.8%	2.0%
C[C@H](NC(=O)c1[nH]cnc1C(=O)Nc1ccc(Cl)cc1)C(=O)OC(C)(C)C	?	9.9%	0.6%	-1.6%	25.1µM*
N#C/C(=N\Nc1cccc([N+](=O)[O-])c1)C(=O)c1ccc(Br)cc1	?	10µM*	-10.0%	-1.6%	13.7%
COc1ccc(CNC(=O)c2ccc3c(c2)CCN3S(=O)(=O)c2ccc(Cl)cc2)cc1	-28.8%	3.4%	-1.4%	-8.4%	-12.7%
CCCC1=NN(c2ccc([N+](=O)[O-])cc2)C(=O)/C1=C/N(C)C	-16.0%	?	-3.3%	-6.7%	1.5%
COc1ccccc1CC(=O)Nc1ccc2nc(Nc3cccc(Cl)c3)cc(C)c2c1	3.98µM*[quencher]	?	7.4%	14.1%	?
CC(C)c1ccc(NC(=O)Cn2cc(S(=O)(=O)N3CCN(c4ccccc4F)CC3)c3ccccc3c2=O)cc1	-14.2%	-2.0%	-1.5%	-3.5%	?
COC(=O)C1=C(C(=O)OC)SC(=C2C(=S)C(C)(C)N(C(=O)C(C)C)c3ccccc32)S1	?	1µM*	-1.1%	-0.5%	?
CC(=O)[C@@H]1[C@H]2[C@H](C(=O)[C@H]3OC[C@@H]2O3)[C@H]2C=Cc3ccccc3N21	?	15.8µM*	35.5µM*[fluorescent]	6.4%	?
Cc1cc(N2CCN(C)CC2)nc2ccc(NC(=O)c3ccccc3F)cc12	?	?	0.5%	7.7%	-1.7%
CCOc1ccc(NC(=O)N2CC=C(c3c[nH]c4ccccc34)CC2)cc1	15.8µM*[quencher]	4.47µM*	-0.8%	1.2%	-7.9%
CC(C)c1ccc(C(=O)Nc2ccc(N3CCOCC3)cc2)cc1	-7.6%	-3.0%	-3.8%	-6.8%	1.3%
CO[C@H]1OC2O[C@@]3(C)CC[C@H]4[C@H](C)CC[C@@H]([C@H]1C)[C@@]24OO3 (some centres not stated)	nt	nt	-0.3%	3.5%	nt
COC(=O)c1cc(C)nc(Sc2ccccc2N)n1	?	28.2µM*	-2.0%	-2.2%	?
C[C@@H](C(=O)O)c1ccc(N2Cc3ccccc3C2=O)cc1	nt	nt	-2.4%[53 µM]	4.0%[53 µM]	nt
CC1=Nc2cc(C(=O)O)ccc2Sc2ccc(C)cc21	8.8%	4.3%	-4.0%	8.9%	5.0%
Nc1c(C(=O)Nc2ccccc2)c2nc3ccccc3nc2n1-c1ccc(O)cc1	14.1µM*[quencher]	?	0.2%	-0.8%	?
Cc1ccc(N2C(=O)CC(Sc3ccccc3C(=O)O)C2=O)c([N+](=O)[O-])c1 (configuration not stated)	-22.5%	?	-2.6%	-7.4%	-1.6%
Cc1cc(N2CCN(C)CC2)nc2ccc(NC(=O)Nc3ccccc3)cc12	17.8µM*[quencher]	?	-2.7%	3.5%	?
CCCc1c(OCC(O)COc2ccc3c(=O)cc(C(=O)O)oc3c2CCC)ccc(C(C)=O)c1O (configuration not stated)	-9.8%	?	-1.2%	0.8%	3.0%
Nc1ccc2ncccc2c1	-21.3%	15.8µM*	-6.9%	-3.5%	?
CC(C)(C)c1ccc(C(=O)NC(=S)Nc2ccc(N3CCOCC3)cc2)cc1	-23.7%	?	1.6%	-12.6%	2.5%
O=C(Cn1ccc(C(F)(F)F)n1)N/N=C/c1ccc(N2CCOCC2)cc1	0.1%	-9.2%	-3.2%	3.9%	0.5%
Cc1ccc(Nc2nc(N)c([N+](=O)[O-])c(NCCO)n2)cc1	-16.8%	?	-4.0%	0.8%	1.9%
O=[N+]([O-])c1ccc(N/N=C/c2c[nH]c3ccccc23)cc1	7.94µM*[quencher]	3.16µM*	-4.5%	-0.9%	?
